Measurements reported in ChEMBL document CHEMBL1157539, “Thousands of chemical starting points for antimalarial lead identification” (Nature, 2010).

What was measured:
Format in all cases: functional
[1] = test system: Plasmodium falciparum; test: GSK_TCMDC: Inhibition of Plasmodium falciparum 3D7 in whole red blood cells, using parasite LDH activity as an index of growth. Test compounds present at 2uM
[2] = test system: Plasmodium falciparum; test: GSK_TCMDC: Inhibition of Plasmodium falciparum Dd2 in whole red blood cells, using parasite LDH activity as an index of growth. Test compounds present at 2uM
[3] = test system: HepG2; test: GSK_TCMDC: Percent inhibition of human HepG2 cell line. Test compounds present at 10uM.

CCc1cn2c3c(cc(C(=O)N[C@@H](Cc4ccccc4)[C@H](O)CNCc4ccccc4C)cc13)N(C)S(=O)(=O)CC2.O=CO
Inhibition [1]: 98% | Inhibition [2]: 98% | Inhibition [3]: 3%

COc1ccc(CNc2nc(NCc3ccccc3)c3cc(OC)c(OC)cc3n2)cc1OC
Inhibition [1]: 100% | Inhibition [2]: 99% | Inhibition [3]: 24%

CC(C)[C@H](NC(=O)c1ccc(O)c(-c2ccc(Cl)c(Cl)c2)c1)C(=O)NCCN1CCOCC1
Inhibition [1]: 95% | Inhibition [2]: 44% | Inhibition [3]: 0%

Cc1ncccc1C(=O)Nc1cccc(-c2cccc(-c3nc4cc(C(F)(F)F)ccc4[nH]3)c2)c1
Inhibition [1]: 96% | Inhibition [2]: 30% | Inhibition [3]: 34%

CC(C)CCNC(=N)Nc1ccc(OCCCOc2ccc(NC(=N)NCCC(C)C)cc2)cc1
Inhibition [1]: 100% | Inhibition [2]: 95% | Inhibition [3]: 0%

O=c1cc(NCCCNC2CCOc3c(Cl)cccc32)[nH]c2ccccc12 (stereo not given)
Inhibition [1]: 96% | Inhibition [2]: 27% | Inhibition [3]: 0%

COc1ccc2nccc([C@@H](O)CN3CCC(NC(=O)/C=C/c4cc(F)cc(NC(C)=O)c4)CC3)c2c1
Inhibition [1]: 97% | Inhibition [2]: 49% | Inhibition [3]: 7%

CN(CCN1CCCC1)c1nc2cc(-n3cnc4cc(-c5ccc(Cl)cc5)sc4c3=O)ccc2[nH]1.CS(=O)(=O)O
Inhibition [1]: 93% | Inhibition [2]: 15% | Inhibition [3]: 76%

Cc1cc(N[C@@H](Cc2ccccc2)C(=O)NCc2cccc(F)c2)nc(Nc2ccccc2)n1.O=C(O)C(F)(F)F
Inhibition [1]: 100% | Inhibition [2]: 92% | Inhibition [3]: 20%

COc1ccc(CCC(C)N2CC(N)C(c3cn(C)c4cnccc34)C2)cc1.Cl (stereo not given)
Inhibition [1]: 98% | Inhibition [2]: 0% | Inhibition [3]: 5%

Cl.N#Cc1ccc2c(c1)CCN(CCC1CCC(NC(=O)/C=C/c3nc4ccccc4s3)CC1)CC2 (stereo not given)
Inhibition [1]: 90% | Inhibition [2]: 0% | Inhibition [3]: 6%

Fc1cc(Cl)ccc1Nc1ccnc2cc(-c3scnc3CNCCN3CCOCC3)ccc12
Inhibition [1]: 99% | Inhibition [2]: 84% | Inhibition [3]: 0%

CN(c1ccc(NC(=O)Nc2cc(C(F)(F)F)ccc2F)cc1)c1ccnc(NCCN2CCOCC2)n1.O=C(O)C(F)(F)F
Inhibition [1]: 97% | Inhibition [2]: 73% | Inhibition [3]: 67%

C=CCc1cc(OC)ccc1OCCCOc1c(C)nc(N)nc1N.Cl
Inhibition [1]: 92% | Inhibition [2]: 97% | Inhibition [3]: 67%

CC(C)CNC(=O)c1ccnc(-c2ccc(CNC3Cc4ccccc4C3)cc2)c1.O=C(O)C(F)(F)F
Inhibition [1]: 99% | Inhibition [2]: 29% | Inhibition [3]: 25%

Cc1[nH]c(C)c(-c2ccc(-c3ccc(C(F)(F)F)cc3C(F)(F)F)nc2)c(=O)c1Br
Inhibition [1]: 97% | Inhibition [2]: 97% | Inhibition [3]: 30%

CC(=O)Nc1nc(C(=O)Nc2cccc(-c3cccc(-c4nc5ccccc5[nH]4)c3)c2)cs1
Inhibition [1]: 100% | Inhibition [2]: 82% | Inhibition [3]: 31%

COc1ccc(-c2cncc(-c3ccc(OC)c(OC)c3)n2)cc1OC.Cl
Inhibition [1]: 95% | Inhibition [2]: 90% | Inhibition [3]: 6%

O=C(Nc1cccc(CN2CCCN(CC3CCCCC3)CC2)c1)c1cc2ccccc2s1.O=C(O)C(F)(F)F
Inhibition [1]: 96% | Inhibition [2]: 15% | Inhibition [3]: 29%

COc1cccc(NC(=O)c2cc([N+](=O)[O-])ccc2NC(=O)CN2CCc3ccccc3C2)c1
Inhibition [1]: 100% | Inhibition [2]: 37% | Inhibition [3]: 5%

O=C(Nc1ccc(-c2cccc(-c3nc4cc(C(F)(F)F)ccc4[nH]3)c2)cc1)c1cccnc1
Inhibition [1]: 100% | Inhibition [2]: 24% | Inhibition [3]: 74%

CCCC(=O)c1cnc2c(I)cccc2c1Nc1ccccc1C
Inhibition [1]: 90% | Inhibition [2]: 26% | Inhibition [3]: 7%

CC(Nc1ccc2c(c1)OCCO2)C(=O)Nc1cc(C(F)(F)F)ccc1N1CCOCC1 (stereo not given)
Inhibition [1]: 98% | Inhibition [2]: 70% | Inhibition [3]: 0%

CCOC(=O)c1[nH]c2ccc(F)cc2c1NC(=O)CN1CCN(c2cccc(C(F)(F)F)c2)CC1
Inhibition [1]: 96% | Inhibition [2]: 90% | Inhibition [3]: 12%

C#CCN(Cc1cc2c(=O)[nH]c(N)nc2cc1C)c1ccc(C(=O)N[C@@H](CCC(=O)O)C(=O)O)cc1
Inhibition [1]: 92% | Inhibition [2]: 74% | Inhibition [3]: 28%

CN(C)CCN(Cc1ccccc1-c1ccc(CNCCc2ccccc2)cc1)C(=O)NC1CCCCC1.O=C(O)C(F)(F)F
Inhibition [1]: 88% | Inhibition [2]: 89% | Inhibition [3]: 98%

CC1(CCCCN2CCC(Cc3ccccc3)CC2)C(=O)Nc2ccccc21.Cl (stereo not given)
Inhibition [1]: 100% | Inhibition [2]: 28% | Inhibition [3]: 66%

CC(Cc1ccc(Cl)cc1)Nc1nc(NC2CCCC2)nc(N2CCC(C#N)(c3ccccc3)CC2)n1 (stereo not given)
Inhibition [1]: 99% | Inhibition [2]: 95% | Inhibition [3]: 15%

CN1CCC(NCc2ccc(-c3cnc(NCc4ccccc4)nc3)cc2)CC1.O=C(O)C(F)(F)F
Inhibition [1]: 91% | Inhibition [2]: 64% | Inhibition [3]: 23%

CCCCn1c(Sc2ccc(C#N)c([N+](=O)[O-])c2)nnc1-c1cc(OC)cc(OC)c1
Inhibition [1]: 94% | Inhibition [2]: 70% | Inhibition [3]: 7%

Cc1cnc(N2CCN(CC3CCN(C)CC3)CC2)nc1Oc1ccc(-n2ccnc2)cc1.O=C(O)C(F)(F)F
Inhibition [1]: 99% | Inhibition [2]: 66% | Inhibition [3]: 9%

O=C(Nc1ccsc1)Nc1cccc(-c2cccc(-c3nc4ccccc4[nH]3)c2)c1
Inhibition [1]: 100% | Inhibition [2]: 55% | Inhibition [3]: 61%

CC(C)CN1CCCN(Cc2cccc(NC(=O)c3ccc(Cl)c(Cl)c3)c2)CC1.O=C(O)C(F)(F)F
Inhibition [1]: 91% | Inhibition [2]: 9% | Inhibition [3]: 10%

CC(C)(C)c1ccc(CN2CCCCC(NC(=O)c3cc(-c4cccc(F)c4)cs3)C2)cc1.O=C(O)C(F)(F)F (stereo not given)
Inhibition [1]: 98% | Inhibition [2]: 84% | Inhibition [3]: 8%

COc1ccc(-c2cccc(NC(=O)c3ccc(C#N)cc3)c2)cc1CN1CCCN(C)CC1.O=C(O)C(F)(F)F
Inhibition [1]: 100% | Inhibition [2]: 89% | Inhibition [3]: 22%

COc1cccc(CN2CCCC(OC(c3ccccc3)c3ccccc3)C2)c1O.O=C(O)C(F)(F)F (stereo not given)
Inhibition [1]: 90% | Inhibition [2]: 73% | Inhibition [3]: 19%

Cc1cc(Nc2ncc(C#N)c(Nc3ccccc3C(N)=O)n2)ccc1N1CCN(C)CC1.Cl
Inhibition [1]: 94% | Inhibition [2]: 94% | Inhibition [3]: 99%

COc1ccc(CNC2Cc3ccccc3C2)cc1-c1ccc(S(=O)(=O)NCCN2CCCC2)s1.O=C(O)C(F)(F)F
Inhibition [1]: 100% | Inhibition [2]: 100% | Inhibition [3]: 89%

Cl.O=C(Nc1ccc(Cl)c(Cl)c1)N1CCc2ccc(OCCCN3CCCCC3)cc2CC1
Inhibition [1]: 92% | Inhibition [2]: 0% | Inhibition [3]: 27%

CN1CCC(C(=O)Nc2cccc(-c3ccc(-c4nc5ccccc5[nH]4)cc3)c2)CC1
Inhibition [1]: 82% | Inhibition [2]: 15% | Inhibition [3]: 7%

COc1ccccc1Nc1nc(C)cc(NCc2ccc(-n3ccnc3)cc2)n1
Inhibition [1]: 90% | Inhibition [2]: 10% | Inhibition [3]: 5%

Cc1ccc(-c2nc(Nc3ccncc3)c3ccccc3n2)s1
Inhibition [1]: 95% | Inhibition [2]: 34% | Inhibition [3]: 6%

Cc1ccccc1C1CCN(C2CCC(NC(=O)c3ccc(-c4cccc(C(F)(F)F)c4)o3)CC2)CC1 (stereo not given)
Inhibition [1]: 99% | Inhibition [2]: 100% | Inhibition [3]: 56%

O=C(O)C(F)(F)F.c1ccc(C(c2ccccc2)N2CCC(NCc3ccc(OCCCN4CCCCC4)cc3)CC2)cc1
Inhibition [1]: 100% | Inhibition [2]: 100% | Inhibition [3]: 74%

CCOc1ccc(-c2nonc2NC(=O)c2ccc(OC)cc2)cc1OCC
Inhibition [1]: 98% | Inhibition [2]: 77% | Inhibition [3]: 0%

Cc1cnc(C(=O)Nc2ccc3c(c2)CCCN(Cc2c[nH]c4cnccc24)C3)cn1.O=CO
Inhibition [1]: 92% | Inhibition [2]: 20% | Inhibition [3]: 0%

O=C(NCCN1CCCCC1)c1ccc(CNC(=O)c2ccc(O)c(-c3cccc(C(F)(F)F)c3)c2)cc1
Inhibition [1]: 94% | Inhibition [2]: 47% | Inhibition [3]: 3%

COc1ccc2nccc([C@@H](O)CN3CCC(NCc4nc5c(OCc6ccccc6)cccc5[nH]4)CC3)c2c1.O=C(O)C(=O)O
Inhibition [1]: 100% | Inhibition [2]: 34% | Inhibition [3]: 6%

Br.N=C(N)c1ccc(C(=O)Nc2cccc(C(=N)N)c2)cc1
Inhibition [1]: 88% | Inhibition [2]: 82% | Inhibition [3]: 13%

CCS(=O)(=O)c1ccc(OC)c(Nc2nccc(-c3c(-c4cccc(NC(=O)c5c(F)cccc5F)c4)nn4ncccc34)n2)c1
Inhibition [1]: 87% | Inhibition [2]: 88% | Inhibition [3]: 27%

COc1cc(C(=O)Nc2cccc(-c3nc4ccccc4[nH]3)c2)cc(OC)c1OC
Inhibition [1]: 99% | Inhibition [2]: 41% | Inhibition [3]: 25%

COc1ccc(S(=O)(=O)NC2CCN(c3ccc(C(F)(F)F)cc3NC(=O)OCC(C)C)CC2)cc1
Inhibition [1]: 85% | Inhibition [2]: 13% | Inhibition [3]: 19%

O=C(NC1CCN(Cc2ccccc2)CC1)c1cc(-c2ccncc2)nc2ccc(Cl)cc12
Inhibition [1]: 97% | Inhibition [2]: 27% | Inhibition [3]: 17%

Nc1c2c(nc3ccc(Oc4ccc(Br)cc4Br)cc13)CCCC2
Inhibition [1]: 99% | Inhibition [2]: 47% | Inhibition [3]: 33%

NC(=O)C1CCN(Cc2cccc(-c3cccc(-c4nc5cc(C(F)(F)F)ccc5[nH]4)c3)c2)CC1.O=C(O)C(F)(F)F
Inhibition [1]: 100% | Inhibition [2]: 100% | Inhibition [3]: 16%

O=c1cc(NCCCNC2CCc3ccc(Cl)cc32)[nH]c2ccccc12 (stereo not given)
Inhibition [1]: 92% | Inhibition [2]: 39% | Inhibition [3]: 0%

Cc1cc2c(/C=C/C(=O)NC3CCC(CCN4CCc5ccc(C#N)cc5CC4)CC3)cccc2[nH]1.Cl (stereo not given)
Inhibition [1]: 95% | Inhibition [2]: 39% | Inhibition [3]: 16%

CC(C)(C)CC(C)(C)c1ccc(O)c(C(=O)Nc2ccc([N+](=O)[O-])cc2)c1
Inhibition [1]: 97% | Inhibition [2]: 99% | Inhibition [3]: 80%

Cc1cccc2nc(-c3ccc(-c4cccc(NC(=O)Nc5ccc(Cl)cc5)c4)s3)[nH]c12
Inhibition [1]: 100% | Inhibition [2]: 52% | Inhibition [3]: 25%

COc1ccc2[nH]ccc(=NN=Cc3ccc(Cl)cc3)c2c1
Inhibition [1]: 100% | Inhibition [2]: 72% | Inhibition [3]: 9%
